Test results from PubChem BioAssay AID1159580 (chemical genetic matrix, 2015).
“And” between values parts separate entries of the source, which are not always exact repeats. Equal entries are not always repeated. Screen size: about 5,500 compounds; about 2,000 (36%) were called active. About 18% were inconclusive and are not listed. No stated cut-off is given here; in the data, active means normalized growth mostly below about 0.91 (no sharp cut-off); inconclusive means no clear call, values can overlap the other calls; inactive means mostly above about 0.92. The list shows a part of the results.

Assay: chemical genetic growth profiling, strain panel (AID 1159580);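 further: tested at 20 µM; growth read once vehicle control cultures reached saturation at 30 °C; 1 = growth at the plate median or of vehicle wells; lower values mean less growth of the strain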
Settings: S. cerevisiae deletion strains, growth OD

Measured: normalized growth

CC1=NCCc2c1[nH]c1cc(O)ccc21
inactive: locus YAL013W, strain DEP1, hits give low values 0.99 | locus YAL021C, strain ccr4, hits give low values 0.923 | locus YAL026C, strain drs2, hits give low values 0.987 | locus YAL030W, strain snc1, hits give low values 0.984 | locus YBL061C, strain skt5, hits give low values 0.995 | locus YBR009C, strain hhf1, hits give low values 0.97 | locus YBR021W, strain FUR4, hits give low values 0.989 | locus YBR023C, strain chs3, hits give low values 0.994 | locus YBR171W, strain sec66, hits give low values 0.993 | locus YBR229C, strain ROT2, hits give low values 0.955 | locus YBR231C, strain swc5, hits give low values 1.02 | locus YBR279W, strain paf1, hits give low values 0.995 | locus YCL011C, strain gbp2, hits give low values 0.963 | locus YCL016C, strain dcc1, hits give low values 0.967 | locus YCL029C, strain bik1, hits give low values 0.994 | locus YCL069W, strain vba3, hits give low values 0.976 | locus YCR088W, strain abp1, hits give low values 0.99 | locus YDL005C, strain med2, hits give low values 0.995 | locus YDL035C, strain GPR1, hits give low values 0.992 | locus YDL040C, strain nat1, hits give low values 0.993 | locus YDL074C, strain BRE1, hits give low values 0.997 | locus YDL101C, strain DUN1, hits give low values 0.978 | locus YDL134C, strain PPH21, hits give low values 0.988 | locus YDL185W, strain tfp1, hits give low values 0.993 | locus YDL192W, strain arf1, hits give low values 0.992 | locus YDR001C, strain nth1, hits give low values 0.971 | locus YDR069C, strain doa4, hits give low values 0.986 | locus YDR101C, strain arx1, hits give low values 0.997 | locus YDR137W, strain rgp1, hits give low values 0.98 | locus YDR150W, strain NUM1, hits give low values 0.972 | locus YDR159W, strain sac3, hits give low values 1.02 | locus YDR162C, strain NBP2, hits give low values 0.99 | locus YDR195W, strain ref2 0.953 | locus YDR297W, strain sur2, hits give low values 0.996 | locus YDR318W, strain mcm21, hits give low values 0.994 | locus YDR334W, strain swr1, hits give low values 0.97 | locus YDR335W, strain msn5, hits give low values 0.986 | locus YDR388W, hits give low values 1 | locus YDR392W, strain spt3, hits give low values 0.93 | locus YDR502C, strain sam2, hits give low values 0.984 | locus YEL003W, strain gim4, hits give low values 0.994 | locus YEL037C, strain rad23, hits give low values 0.978 | locus YEL061C, strain CIN8 (second series), hits give low values 0.985 | locus YEL061C, strain CIN8, hits give low values 0.988 | locus YER015W, strain faa2, hits give low values 0.975 | locus YER016W, strain bim1, hits give low values 0.993 | locus YER110C, hits give low values 0.974 | locus YER111C, strain swi4, hits give low values 0.995 | locus YER155C, strain BEM2 (second series), hits give low values 1.03 | locus YER155C, strain BEM2, hits give low values 1.01 | locus YER167W, strain BCK2, hits give low values 1 | locus YFR010W, strain ubp6, hits give low values 0.983 | locus YGL078C, strain dbp3, hits give low values 0.991 | locus YGL086W, strain mad1, hits give low values 0.987 | locus YGL167C, strain pmr1, hits give low values 0.976 | locus YGL173C, strain kem1, hits give low values 0.991 | locus YGL227W, strain vid30, hits give low values 0.99 | locus YGL240W, strain doc1, hits give low values 1 | locus YGL248W, strain PDE1, hits give low values 0.99 | locus YGL253W, strain hxk2, hits give low values 0.985 | locus YGR078C, strain PAC10, hits give low values 1.01 | locus YGR135W, strain pre9, hits give low values 0.992 | locus YGR229C, strain SMI1, hits give low values 1.01 | locus YGR252W, strain gcn5, hits give low values 0.932 | locus YHR013C, strain ard1, hits give low values 0.95 | locus YHR027C, strain rpn1, hits give low values 0.966 | locus YHR030C, strain SLT2, hits give low values 0.995 and 1.01 | locus YHR079C, strain IRE1 (second series), hits give low values 0.995 | locus YHR079C, strain IRE1, hits give low values 1.01 | locus YHR094C, strain hxt1, hits give low values 0.99 | locus YHR129C, strain ARP1, hits give low values 1 | locus YHR142W, strain chs7, hits give low values 0.968 | locus YHR200W, strain rpn10, hits give low values 0.991 | locus YIL066C, strain RNR3, hits give low values 0.975 | locus YIL073C, strain SPO22, hits give low values 0.992 | locus YIL125W, strain kgd1, hits give low values 0.988 | locus YIR030C, strain dcg1, hits give low values 0.985 | locus YJL092W, strain hpr5, hits give low values 0.965 | locus YJL095W, strain BCK1 (second series), hits give low values 0.983 | locus YJL095W, strain BCK1, hits give low values 1.05 and 1.01 | locus YJL115W, strain asf1, hits give low values 0.956 | locus YJL129C, strain trk1, hits give low values 1.01 | locus YJL134W, strain LCB3, hits give low values 0.986 | locus YJL154C, strain vps35, hits give low values 0.977 | locus YJL164C, strain tpk1, hits give low values 0.95 | locus YJL166W, strain qcr8, hits give low values 1.01 | locus YJL168C, strain set2, hits give low values 0.999 | locus YJL187C, strain SWE1 (second series), hits give low values 0.991 | locus YJL187C, strain SWE1, hits give low values 0.989 | locus YJR043C, strain POL32, hits give low values 1.01 | locus YJR066W, strain TOR1, hits give low values 0.934
